Measurements taken from the supplement of paper PMC3334620.
The full ranking holds about 33,000 sequences; the median of “E-score (-0.5 to 0.5)” is about -0.035, and the highest 2% start at about 0.34. Shown is part of a subset that was picked to be rich in the highest values.

Target: T1, Mot3 (UniProt P54785)
T1 sequence: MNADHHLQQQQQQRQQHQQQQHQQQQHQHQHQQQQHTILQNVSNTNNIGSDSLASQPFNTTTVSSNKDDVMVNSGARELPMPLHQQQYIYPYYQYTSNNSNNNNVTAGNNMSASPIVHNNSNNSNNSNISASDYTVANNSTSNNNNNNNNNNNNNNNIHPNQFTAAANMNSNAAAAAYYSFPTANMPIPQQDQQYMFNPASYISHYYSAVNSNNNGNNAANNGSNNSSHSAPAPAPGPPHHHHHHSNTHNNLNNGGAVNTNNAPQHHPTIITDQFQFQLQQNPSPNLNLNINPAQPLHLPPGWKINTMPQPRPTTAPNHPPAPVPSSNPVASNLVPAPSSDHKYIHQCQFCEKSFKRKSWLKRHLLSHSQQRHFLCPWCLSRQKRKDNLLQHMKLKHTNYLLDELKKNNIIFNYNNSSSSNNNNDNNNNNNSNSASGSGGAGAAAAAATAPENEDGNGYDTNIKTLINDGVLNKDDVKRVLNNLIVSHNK
Experiment: PBM E-score (8-mer binding enrichment) (E-score (-0.5 to 0.5)); higher = stronger / more preferred TF binding
Details: protein concentration: 200 nM; construct: GST-full length
Method in brief: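 Universal all-10-mer Agilent arrays, double-stranded by primer extension on fresh or once-stripped slides, were probed with about 100-200 nM GST-tagged yeast transcription factors made by PURExpress. Fluorescent anti-GST detected bound protein, and masliner normalised the scans. E-scores from the Universal PBM Analysis Suite were given to each ungapped eight-base word pooled with its reverse complement.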

Sequence | PBM E-score
TATAGTCA | 0.188
CTGTAACA | 0.182
CGCTGGTC | -0.275
ATTCACTA | 0.124
GAAGGCGA | -0.0248
AGGCATCG | 0.404
CATTTACC | 0.158
AGCTATAA | -0.0249
CCCATGTC | 0.0657
AGGCTCCG | 0.223
AGGAACAA | 0.401
ATACCCAT | 0.142
AGGGGTGG | -0.248
CATGTAAA | 0.436
ATCCACCC | -0.246
ATTGCCAC | -0.0828
CAGGGATG | 0.034
CTTGCCGA | -0.0816
CGTAGGTA | 0.285
ATTTAGGC | 0.339
GGATGTTA | 0.172
GTGTAGTA | 0.292
